High-throughput results deposited in PubChem by National Center for Advancing Translational Sciences (NCATS).
Pf Dd2 inh: qHTS Primary assay for Inhibitors of Plasmodium falciparum Dd2 growth in vitro. P. falciparum Dd2 growth, SYBR Green, 72 h. hit rate 4.3% among 120,000. Potency, µM (highest dose often 28.9 µM), without a hit: at the top dose activity, negative = inhibition, hits mostly inhibitors; active = well fitted inhibition curve with a large enough effect;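 note: plate controls were DMSO vehicle for no effect and reference drug for full effect; nearly all actives have a fitted effect of over 65% in size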
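Readout: SYBR Green fluorescence, 485 nm excitation, 535 nm emission, after ~16 h lysis at 37C. Before that, Dd2-infected red cells (2.5% hematocrit) grew 72 h with compound, 29 uM top final concentration.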
* = called active by the depositor; i = inactive; [ ] = dose if it differs, or a comment. This is one part of a sample in which hits are shown more often than they occur. Potency is the fitted concentration of half-maximal effect.

SMILES	Pf Dd2 inh
COCC1CN(Cc2c(C)n[nH]c2C)CC12CCNCC2 (configuration not stated)	i
Cc1ccc(CCNC(=O)CN2C(=O)COc3ccc(S(=O)(=O)N4CCC(C)CC4)cc32)cc1	-20%
COCCN1CCCC2(CCN(C(=O)c3ccc(Cl)s3)C2)C1=O (configuration not stated)	-19%
COCCCNC(=O)CSc1nc2c(sc3ccccc32)c(=O)n1CCc1ccc(OC)c(OC)c1	-7%
O=C1NC(=O)C(c2ccccn2)(C2CCN(C(=O)Cn3cnnn3)CC2)N1 (configuration not stated)	-1%
Cc1nc2cccnc2n1CC1CCCN(S(=O)(=O)c2ccc(CC(C)C)cc2)C1 (configuration not stated)	6.3µM*
CN(C)c1ccc(CNC2(Cc3cc(-c4ccccc4)on3)COC2)cc1	-20%[44.1 µM]
CN1C(=O)C(c2ccccc2)CC12CCN(C(=O)c1cccc(F)c1)CC2 (configuration not stated)	-2%
Cc1ccccc1Cn1c(CN2CCC(C(=O)NCc3ccc(Cl)cc3)CC2)cc2ccccc21	15%
COC(=O)c1ccc2nc(C[C@@H]3C[C@@H](C(C)C)[C@H](CNCc4ccccc4F)C=C3C)[nH]c2c1	4.5µM*
O=C(O)c1cc2c(s1)CCN(C(=O)c1ccccc1)C2	-2%
CN(Cc1ccc(OC(F)(F)F)cc1)Cc1ccccc1C(F)(F)F	-18%
CC(=O)N1C[C@@H](C(=O)NCCCc2c(C)noc2C)[C@H](c2nc(C)no2)C1	3%
Cn1cc(CN2CCNc3cc(Nc4ccccc4)ncc3C2)cn1	i
O=c1c(N2CCc3ccccc3C2)csc2ccccc12	2%
COc1ccccc1NC(=O)C1=C(C)Nc2nc(SCc3ccccc3)nn2C1c1ccncc1 (configuration not stated)	-21%
CCn1nnc2cc(C(=O)Nc3ccc(C)cc3Br)ccc21	-15%
CC(=O)NC[C@H]1O[C@H](Cc2cc(-c3ccc(F)cc3)on2)CC[C@@H]1O	i
O=C(NC1CCCC1)c1ccc2c(=O)n(Cc3ccccc3)c(SCc3ccccc3)nc2c1	21%
CC1=C[C@@H](CNC(=O)c2ccccn2)[C@H](C(C)C)C[C@H]1CC(=O)N1CCN(C)CC1	11µM*
O=C(CCCn1c(=O)c2cccn2c2cccnc21)Nc1ccccc1C(F)(F)F	24%
CC(=O)Nc1ccc(CNC[C@H]2Cn3c(-c4ccc(F)cc4)cnc3CO2)cc1	-41%[44.1 µM]
COc1ccc(NC(=O)Cn2c(=O)n(Cc3ccc(C(=O)NCc4ccccc4Cl)cc3)c(=O)c3ccccc32)cc1OC	-7%
CCc1ccc(C2=NN(CCC(=O)NCCc3ccc(Cl)cc3)C(=O)CC2)cc1	-9%
O=C(COc1ccc2oc3c(c2c1)CCCC3)Nc1cccc(Br)c1	44%
SMILES	Pf Dd2 inh
COc1ccc(OC)c(S(=O)(=O)NCc2cccn2Cc2cccc(C)c2)c1	5%
O=C(c1cc2c(Cl)nc3ccccc3c2s1)N1CCCCC1	12%
O=C(Cc1ccc(N2CCNC2=O)cc1)N1CCC2(CC1)[C@H](O)C[C@@H]2O	-2%
CC(C)NC(=O)N1CCCN(S(=O)(=O)c2ccccc2)CCC(=O)NCC1	10%
CN(Cc1cccnc1)C(=O)c1ccc2c(c1)C(O)CCCCCN2C (configuration not stated)	i
CCN(C(=O)Cn1c(=O)n(Cc2ccc3c(c2)OCO3)c(=O)c2ccc(C(=O)NC3CCCCC3)cc21)c1cccc(C)c1	1.3µM*
CCNC(=O)N1CCC(Cc2ncc(C)n2C(C)C)C1 (configuration not stated)	8%
CCc1cc(=O)n(CC(=O)Nc2cc(Cl)ccc2C)c(N2CCOCC2)n1	i
CCCn1c(C)cnc1CC1CCCN(S(=O)(=O)CCC)C1 (configuration not stated)	-11%
Cc1cc(=O)n(CC(=O)Nc2ccc(C(F)(F)F)cc2)c(N2CCc3ccccc3C2)n1	-7%
O=C(c1ccc(F)cc1)N1CCC(c2nc3ccccc3s2)CC1	62%
O=C(Nc1ccccc1F)C1c2ccccc2C(=O)N(Cc2ccccc2)C12CCCC2 (configuration not stated)	11µM*
COc1ccc2c(c1)CC(C(=O)Nc1cc(OC)c(OC)c(OC)c1)CO2 (configuration not stated)	7%
Fc1cccc(CN2CCCC3(CCN(c4cnccn4)C3)C2)c1F (configuration not stated)	-4%
CCNC(=O)Nc1ccc(OCC(=O)NCc2ccccc2OC)nc1	-24%
CC1=C[C@@H](CN2CCCCC2)[C@H](C(C)C)C[C@H]1Cc1nnc(-c2cncn2C)o1	7.9µM*
O=C(Nc1ccccc1)c1cccc2c(=O)c3c([nH]c12)CCCC3	4.5µM*
CC(=O)Nc1c(C)nn(-c2ccccc2)c1N1CCC(C(=O)Nc2cc(F)ccc2F)CC1	-6%
Cc1cccc(C)c1-c1nc(C(=O)NCc2ccc3c(c2)OCO3)n2ccccc12	-9%
Cc1cnc(C(=O)NC2C[C@H]3CC[C@@H](C2)N3C(=O)c2ccsc2)cn1 (some centres not stated)	9%
COc1ccc(-c2nc(C3CC(=O)N(c4ccc(F)cc4)C3)no2)cc1F (configuration not stated)	53%
CCOC(=O)c1ccc(NC(=O)Cn2nnc(-c3ccc(C(F)(F)F)cc3)n2)cc1	-13%
Cc1ccc(C)c(N2CCN(CCCNC(=O)c3cnn(-c4cccc(Cl)c4)c3C3CCN(C(=O)OC(C)(C)C)CC3)CC2)c1	1.4µM*
Cc1ccc(C2(O)CCN(c3cc(C(F)(F)F)ccn3)CC2)nc1	-8%
Cc1cc(C)cc(N2CCC(NC(=O)c3cc(C)ccc3C)C2=O)c1 (configuration not stated)	i
SMILES	Pf Dd2 inh
COc1cc2c(cc1OC)C(COc1ccc3c(C)cc(=O)oc3c1)N(C(=O)CC(C)C)CC2 (configuration not stated)	11µM*
COc1ccc(C(=O)N2CCN(c3nnc4ccc(Cl)cn34)CC2)cc1	-10%
O=[S+]1([O-])NCC2(CCN(Cc3cccc4ccccc34)CC2)Nc2ccccc21	i
CCN1CCN(CCN2CC3(CCN(C4CCOCC4)CC3)OC2=O)CC1	0%
O=C(CCn1cncn1)N1CCC(c2nccn2Cc2cccnc2)CC1	-12%
CCC(CC)C(=O)Nc1ccc(OCc2cc(=O)n3ccsc3n2)cc1	-2%
Cc1cccc(C)c1-c1nc(C(=O)NCc2ccsc2)n2ccccc12	8.9µM*
Fc1ccc(Nc2c(-c3ccccn3)nc3ccc(Cl)cn23)cc1	8.9µM*
COc1ccc(N2C(=O)C3(CCCCC3)C2C(=O)NCCCN2CCCCC2)cc1 (configuration not stated)	11µM*
CN(C(=O)Cc1cccc(Cl)c1)C1CCCc2ccccc21 (configuration not stated)	14µM*
O=C([C@H]1C[C@H](Oc2cccnc2)CN1C(=O)c1ccc2ccccc2n1)N1CCOCC1	9%
O=C(O)c1cccc(-c2n[nH]c3c2CC(=O)N(CCOc2ccccc2)C3)c1	-12%[44.1 µM]
COc1cncc([C@@H](NC(=O)CCN2CCCCO2)C2CC(O)C2)c1 (some centres not stated)	-3%
Cc1cccc(NC(=O)CSc2nc(-c3ccccc3)cc(=O)[nH]2)c1C	29%
CCCNC(=O)N(C1CCOCC1)C1CCN(C(=O)c2ccc3ccccc3n2)CC1	0%
Cc1nc2nncn2c(Nc2ccc(F)cc2)c1C	5%
